SMILES strings stand for the structures. A number with no mark means an inactive call. Results filed as inconclusive are left out. Activity calls are given as the source filed them. Unless noted, the call rests on the fitted dose curve; in most records, active means well fitted curve in the direction sought with a large enough effect in the repeat runs; inconclusive means weak or mixed curves; inactive means no such curve, though single readings can be large; an effect the other way counts as inactive or inconclusive.

The nature of experiment [1]: qHTS assay for small molecules that induce genotoxicity in human embryonic kidney cells expressing luciferase-tagged ATAD5 (AID 651632). Further: nearly all actives have a fitted effect of over 15% in size. In outline:
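DMSO vehicle served as the control. HEK293T reporter cells, 16 hr at 37C, then 30 min Amplite at room temperature; ATAD5 induction is measured as luciferase activity.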
(In qHTS, concentration-response curves come from the screen itself.)

A short description of experiment [2]: qHTS assay for small molecule agonists of the p53 signaling pathway - cell viability (AID 651633; calls by dose curve;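 further: p53RE-bla HCT reporter cells with a stable beta-lactamase p53 reporter; series mostly up to about 83 µM; nearly all actives have a fitted effect of over 30% in size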). In outline:
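p53RE-bla cells, seeded at 4,000 per well and rested 5 h at 37 C/5% CO2, received compounds in DMSO for 16 h at 37 C. CellTiter-Glo was then added, and luminescence was read after 30 min at room temperature to gauge cytotoxicity.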

Experiment [3] in a line: qHTS assay for small molecule disruptors of the mitochondrial membrane potential - cell viability (AID 720634; calls by dose curve;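 further: human HepG2 liver cancer cells; series mostly up to about 83 µM; nearly all actives have a fitted effect of over 20% in size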). In outline: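 Viability of HepG2 cells is scored from ATP content by luminescence; cells are exposed to compound for 1 hr at 37 C and 5% CO2, then dosed with m-MPI dye before the CellTiter-Glo reagent.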
Experiment [4] in a line: qHTS assay to test for compound auto fluorescence at 590 nm (red) in HepG2 cells (AID 720674). In outline: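 Intrinsic compound fluorescence in the red window (Ex/Em 540/590 nm) is measured in attached HepG2 cells exposed for 1 hr, DMSO vehicle as baseline, benchmarked to Rose Bengal sodium.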
A short description of experiment [5]: qHTS assay to test for compound auto fluorescence at 535 nm (green) in HepG2 cells (AID 720675).
Experiment [6] can be described thus: qHTS assay to test for compound auto fluorescence at 460 nm (blue) in HEK293 cells (AID 720678). In outline: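 HEK293 cells (2,000 per well, medium with 10% dialyzed FBS) attached for 4-5 hr at 37C, then received compound and stood overnight at 37C, 5% CO2. Blue fluorescence was read at Ex/Em 405/460 nm and expressed relative to triamterene.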
A short description of experiment [7]: qHTS assay to test for compound auto fluorescence at 590 nm (red) in HEK293 cells (AID 720679). The essentials: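 HEK293 cells (2,000/well, medium with 10% dialyzed FBS) attached for 4-5 hr at 37C, received 23 nL compound and were incubated overnight at 37C, 5% CO2. Red fluorescence was then read at 540/590nm Ex/Em, referenced to Rose Bengal sodium.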
Experiment [8] can be described thus: qHTS assay for small molecule disruptors of the mitochondrial membrane potential (AID 720635). The essentials: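 HepG2 cells (2,000/well) attached overnight at 37C, then took compound for 1 hr at 37C, 5% CO2. Mito-MPS dye was added for 30 min; fluorescence was read at 490/535 nm (monomers) and 540/590 nm (aggregates).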
Experiment [9] in a line: qHTS assay for small molecules that induce genotoxicity in human embryonic kidney cells expressing luciferase-tagged ATAD5 - cell viability (AID 651634; calls by dose curve; further: nearly all actives have a fitted effect of over 25% in size; further: potency means the concentration at half of the fitted maximal effect). The essentials: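 Here HEK293T cells with the ATAD5 luciferase reporter are incubated with test compounds for 15.5 hr, and cytotoxicity is then gauged by measuring protease activity in live cells using fluorescence.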
On the % scale 0 is the no-effect control and ±100 the full control effect.

Turning to `CCCOC(=O)CCCCC(=O)OCCC`, the compound was called inactive in experiment [1], in experiment [2], in experiment [3], in [4], in experiment [5] and in experiment [6]. For the same compound, the outcome in [7] was inactive.
As for `O=C(O)C(=O)Nc1cccc(-c2nn[nH]n2)c1`, the call in [1], in experiment [2], in experiment [3], in experiment [4], in [5] and in [6] was inactive. The call in experiment [7] was inactive. The Potency result in experiment [8] was “inactive”.
`O=S(=O)(O)CCO`: the call in [1], in experiment [2], in [4], in experiment [5], in [6] and in experiment [7] was inactive. The Potency result in experiment [9] was “inactive”.
For `O=C1CC[C@H](C(=O)N2CCCCC2)N1`, the compound was called inactive in experiment [1], in [2], in experiment [3], in [4], in experiment [5] and in [6]. The compound was classed as inactive in experiment [7]. The Potency result in [8] is “inactive”.
On to `CN=C(NC#N)NCCSCc1csc(N=C(N)N)n1`, for which the result in experiment [1], in experiment [2], in [3], in experiment [4], in experiment [5] and in experiment [6] was inactive. For the same compound, in experiment [7], the outcome was inactive. Also, the Potency entry in experiment [9] was “inactive”.
With `CO[Si](CCCS)(OC)OC`, the call in [1], in [2], in [3], in experiment [4], in experiment [6] and in experiment [7] was inactive. In addition, the Potency result in [9] was “inactive”.
Consider `O=S1(=O)CCCC1`, for which the compound was called inactive in experiment [1], in experiment [2], in experiment [4], in [6] and in experiment [7].
As for `CC(C)(C)NCCO`, the compound was called inactive in experiment [1], in [2], in experiment [3], in experiment [4], in experiment [5] and in experiment [6]. Moreover, the call in [7] was inactive.
Regarding `CC1=NN(c2ccc(S(=O)(=O)O)cc2)C(=O)C1N=Nc1ccccc1` (centres undefined), the compound was classed as inactive in [1], in [2], in [3], in experiment [4], in experiment [5] and in experiment [6]. In addition, in experiment [7], the compound was classed as inactive.
Take `Cc1nc([N+](=O)[O-])cn1-c1ccc([N+](=O)[O-])cc1`: the result in experiment [1], in [2], in experiment [3], in [4], in experiment [5] and in experiment [6] was inactive. Moreover, the call in [7] was inactive. For the same compound, in experiment [8], the Potency entry was “inactive”.
Turning to `C[C@H](CCC(=O)O)[C@H]1CC[C@H]2[C@@H]3[C@H](O)C[C@@H]4C[C@H](O)CC[C@]4(C)[C@H]3C[C@H](O)[C@]12C`, the call in [1], in [2], in experiment [3], in [4], in experiment [5] and in experiment [6] was inactive. Besides, in [7], the result was inactive. In addition, the Potency entry in experiment [8] was “inactive”.
As to `COCC(=O)Nc1c(I)c(C(=O)NCC(O)CO)c(I)c(C(=O)N(C)CC(O)CO)c1I` (centres undefined), the compound was classed as inactive in experiment [1], in experiment [2] and in experiment [3]. In addition, the Potency entry in [9] is “inactive”. Moreover, the fluorescence, relative to Rose Bengal in [4] is -0.339% [at 18.6 µM]. In addition, the fluorescence, % of fluorescein control in [5] was 0.0261% [at 18.6 µM]. Further, the fluorescence, % of triamterene in experiment [6] was -0.157% [at 18.6 µM]. Besides, in experiment [7], the fluorescence, % of fluorescent control was 0.231% [at 18.6 µM].
As to `C=CCOC(=O)c1ccc(C(=O)OCC=C)c(C(=O)OCC=C)c1`, the result in experiment [1], in experiment [2], in experiment [4], in [5], in [6] and in experiment [7] was inactive. For the same compound, the Potency entry in experiment [8] was “inactive”.
Turning to `NCCc1ccn[nH]1`, the result in experiment [1] and in [3] was inactive. In addition, the Potency result in experiment [9] was “inactive”. In addition, the fluorescence, relative to Rose Bengal in [4] is 0.0089% [at 18.6 µM]. For the same compound, in experiment [6], the fluorescence, % of triamterene was -0.006% [at 18.6 µM]. In [7], the fluorescence, % of fluorescent control is 0.131% [at 18.6 µM].
As to `O=C(O)c1c(Cl)ccc(Cl)c1Cl`, the compound was called inactive in experiment [1], in experiment [4], in experiment [5], in [6] and in experiment [7]. The Potency entry in [9] was “inactive”.
As to `CCCCCCCC[Si](OCC)(OCC)OCC`, the call in experiment [1], in experiment [3], in experiment [4], in [5], in experiment [6] and in experiment [7] was inactive.
As for `O=C(/C=C/c1ccccc1)NCCO`, the outcome in experiment [1], in experiment [3], in [4], in [6] and in [7] was inactive. In addition, the Potency entry in [9] and in experiment [8] was “inactive” each time.
Regarding `CCN(CCC#N)c1ccccc1`, the compound was called inactive in experiment [1], in experiment [3], in experiment [4], in [5], in [6] and in [7]. For the same compound, the Potency result in [9] was “inactive”.
Regarding `Nc1cc(Cl)cc(S(=O)(=O)O)c1O`, the compound was called inactive in [1], in [3], in experiment [4], in experiment [5], in [6] and in experiment [7]. Further, the Potency result in [9] is “inactive”.
With `COc1cc2c(Nc3ccc(Br)cc3F)ncnc2cc1OCC1CCN(C)CC1`, the outcome in experiment [1], in experiment [3], in experiment [4], in [5], in experiment [6] and in [7] was inactive. In addition, the Potency in experiment [9] was 13.3 µM (active).
For the compound `Cn1c(=O)c2c(ncn2CC2OCCO2)n(C)c1=O`, the compound was classed as inactive in experiment [1], in experiment [3], in experiment [4], in experiment [5], in [6] and in experiment [7]. In addition, in experiment [9], the Potency result is “inactive”.
Consider `O=C(O)c1ccccc1C(=O)OCc1ccccc1`, for which the outcome in experiment [2], in experiment [3], in [4], in [5], in [6] and in experiment [7] was inactive. Besides, the Potency entry in experiment [9] is “inactive”.
Consider `CO/N=C(/C(=O)N[C@@H]1C(=O)N2C(C(=O)O)=C(Cn3nnc(C)n3)CS[C@H]12)c1csc(N)n1`, for which the compound was called inactive in [1], in [3], in experiment [4], in experiment [6] and in [7]. The Potency entry in experiment [9] and in experiment [8] was “inactive” in each case.
As to `CCCCCC(=O)OCC`, the result in [1], in experiment [3], in experiment [4], in [5], in experiment [6] and in [7] was inactive. In addition, the Potency result in experiment [9] was “inactive”.
